From the supplement of paper PMC4166925
± gives the standard deviation of the averaged measurements. The full ranking holds about 33,000 sequences; the median of “E-score (dimensionless, -0.5 to 0.5)” is about -0.046, and the highest 2% start at about 0.36. For the sample, the highest values were picked, then their nearest neighbours and some sequences at random.

test system: T1, SpTbr T-box DNA-binding domain (GST fusion); experiment: PBM E-score of 8-mer (E-score (dimensionless, -0.5 to 0.5)); Tbr is Tbrain of the sea star Patiria miniata (Pm) or the sea urchin Strongylocentrotus purpuratus (Sp); higher = stronger binding preference; details: the construct has about 5 more residues each side
T1 sequence: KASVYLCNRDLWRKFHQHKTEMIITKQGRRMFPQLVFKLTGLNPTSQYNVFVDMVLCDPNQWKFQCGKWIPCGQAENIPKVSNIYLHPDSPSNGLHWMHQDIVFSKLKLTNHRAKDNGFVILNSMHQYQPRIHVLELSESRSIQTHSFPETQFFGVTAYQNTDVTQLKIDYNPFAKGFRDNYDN
Method: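 Universal protein-binding microarray (Agilent AMADID 016060, 60-bp probes with a 35-bp variable region) incubated with 200 nM GST-fused Strongylocentrotus purpuratus Tbr T-box DNA-binding domain (residues 362-554) in PBS pH 7.5. Scored for every ungapped 8-mer (given with its reverse complement) as E-score (range -0.5 to 0.5; >0.45 counts as bound) and Z-score of median probe intensity. Two replicate arrays (datasets 1 and 2).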
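Further: protein at 200 nM in PBS on universal double-stranded arrays.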

Row | Sequence | PBM E-score of 8-mer
1 | ACAGGTGG | 0.316 ± 0.026
2 | CTGCGAAA | 0.342 ± 0.036
3 | CTATGAGC | -0.1 ± 0.02
4 | GTGCTAAA | 0.384 ± 0.026
5 | ATGTTTTG | 0.00867 ± 0.052
6 | CGATTTTA | -0.151 ± 0.033
7 | CAACCTGA | -0.0529 ± 0.059
8 | ATAGAGTC | -0.206 ± 0.0048
9 | ATGAGAAA | -0.221 ± 0.031
10 | ACGTGAGG | 0.196 ± 0.024
11 | CGATCAGC | 0.0172 ± 0.057
12 | ACGAGTAT | -0.0491 ± 0.014
13 | TACACTCA | 0.137 ± 0.013
14 | CTGCGAGA | 0.185 ± 0.0098
15 | ACGAACCG | 0.192 ± 0.063
16 | AGCAACCA | -0.0779 ± 0.012
17 | ACACACCC | 0.33 ± 0.0064
18 | CAAGGATA | -0.175 ± 0.043
19 | TGGTGTAA | 0.292 ± 0.059
20 | CAGTGCTC | 0.0319 ± 0.0026
21 | GACCTTCA | -0.0627 ± 0.081
22 | GACACTCC | 0.316 ± 0.0096
23 | ATCTAGAA | -0.151 ± 0.049
24 | AGTGTGAC | 0.445 ± 0.011
25 | CGTGCCTA | -0.0792 ± 0.002

Row | Sequence | PBM E-score of 8-mer
26 | AACCTCTC | -0.0774 ± 0.028
27 | CCTGTTAA | 0.168 ± 0.067
28 | GTCGCAGA | -0.0708 ± 0.1
29 | CGGTGCCA | 0.119 ± 0.02
30 | CGCGCCTC | 0.365 ± 0.039
31 | CACCTGTC | 0.431 ± 0.019
32 | ATTGCACA | 0.121 ± 0.053
33 | CAAGGAAC | -0.142 ± 0.03
34 | ACTGTCAT | 0.196 ± 0.032
35 | AAGGTGAC | 0.381 ± 0.026
36 | CGGTGTAG | 0.17 ± 0.083
37 | CTTCGCGA | 0.285 ± 0.032
38 | ATCGCGAC | 0.271 ± 0.036
39 | AGACTCGG | -0.23 ± 0.019
40 | CTCTGACA | 0.233 ± 0.019
41 | ATCGAGAC | 0.0132 ± 0.042
42 | TACACCCA | 0.105 ± 0.011
43 | AAAGTGGT | 0.00031 ± 0.043
44 | CTCTGGGA | 0.00265 ± 0.049
45 | CTGGGACC | -0.174 ± 0.015
46 | AGTGTTGC | 0.346 ± 0.0099
47 | CTCACTGC | 0.0922 ± 0.076
48 | CACCTAAG | 0.383 ± 0.019
49 | CCCTTGCG | -0.0683 ± 0.034
50 | AACACGTG | 0.36 ± 0.008

Row | Sequence | PBM E-score of 8-mer
51 | GGTTGTCA | 0.338 ± 0.0013
52 | CTGTTGTA | 0.0999 ± 0.01
53 | ATGGGCAG | -0.0503 ± 0.058
54 | TCGCGCGA | 0.379 ± 0.0069
55 | GACGGGCA | -0.2934 ± 0.0011
56 | AGTGCGAT | 0.4291 ± 0.0025
57 | AATAGGTC | -0.154 ± 0.017
58 | GTGCGATA | 0.427 ± 0.0042
59 | ATACCCTG | -0.119 ± 0.008
60 | GACCTTGC | -0.153 ± 0.0056
61 | CGCACTTA | 0.329 ± 0.0023
62 | CAACCTAG | -0.0248 ± 0.069
63 | CGCGCCTA | 0.356 ± 0.037
64 | CAGGGGTC | -0.231 ± 0.086
65 | CAAGAACG | -0.267 ± 0.011
66 | CGCGTCAC | 0.277 ± 0.039
67 | GCGTCGAC | 0.114 ± 0.082
68 | GCAATGCC | -0.174 ± 0.032
69 | GACGTGAC | 0.235 ± 0.032
70 | CGTGCGAG | 0.373 ± 0.018
71 | ATTAGCAA | -0.0446 ± 0.11
72 | GACACGTA | 0.29 ± 0.0077
73 | TGCATCAA | -0.0456 ± 0.044
74 | CTAGTTTA | -0.132 ± 0.14
75 | AGGGTGTC | 0.401 ± 0.015

Row | Sequence | PBM E-score of 8-mer
76 | ACATCCAG | 0.11 ± 0.03
77 | AGTGCTAC | 0.245 ± 0.027
78 | ATGCGATA | 0.0476 ± 0.028
79 | GGAGCTAA | -0.165 ± 0.013
80 | GCGCTGTA | 0.206 ± 0.014
81 | GATTCACC | -0.0546 ± 0.0018
82 | ATAGATGA | -0.0521 ± 0.016
83 | ATCACACG | 0.417 ± 0.027
84 | GGTGTAGA | 0.35 ± 0.009
85 | ACATGGCA | -0.0601 ± 0.028
86 | GTTCACGA | 0.275 ± 0.0011
87 | AAAGTGAT | 0.205 ± 0.0065
88 | GCAGCCCC | -0.15 ± 0.027
89 | CCTCGCAC | 0.396 ± 0.032
90 | ATCGCAGC | 0.0579 ± 0.024
91 | ACTCTTAG | -0.106 ± 0.0089
92 | AGACACCA | 0.251 ± 0.032
93 | AAGAATGT | -0.0437 ± 0.045
94 | ACCATTGA | 0.0727 ± 0.061
95 | AGATGTTC | 0.0355 ± 0.018
96 | TCTCAAAA | -0.176 ± 0.025
97 | AGAAGGTC | -0.2756 ± 0.0017
98 | GGCGTGAC | 0.388 ± 0.0071
99 | GCGCGAAA | 0.4374 ± 0.0039
100 | AGTCTGGG | -0.278 ± 0.029

Row | Sequence | PBM E-score of 8-mer
101 | AGTGTTAC | 0.3741 ± 0.0036
102 | GCCCGACC | -0.213 ± 0.054
103 | GCACCTAC | 0.352 ± 0.025
104 | CATCCTGG | -0.0597 ± 0.01
105 | TGACACCA | 0.419 ± 0.0076
106 | AGGTGCCC | 0.00863 ± 0.0099
107 | ATTTCACA | 0.4303 ± 0.0022
108 | ATCGGCTG | 0.0647 ± 0.039
109 | GGAGCCCC | -0.206 ± 0.022
110 | GAATTTCA | 0.056 ± 0.018
111 | ATCACAGA | 0.102 ± 0.074
112 | GGTGTCAC | 0.475 ± 0.0052
113 | AAGTGTGC | 0.3891 ± 0.00091
114 | ACACTTCG | 0.409 ± 0.0085
115 | AAGTGACC | 0.233 ± 0.041
116 | AGCAAAAG | -0.191 ± 0.046
117 | CACTTCAG | 0.269 ± 0.049
118 | TATGTACA | -0.174 ± 0.083
119 | AGTAGGTA | -0.00286 ± 0.076
120 | AGCACCTA | 0.409 ± 0.0069
121 | AGGCTTGG | -0.225 ± 0.031
122 | AAGGATTA | -0.152 ± 0.047
123 | GCACCTAA | 0.339 ± 0.04
124 | CACCACCA | 0.145 ± 0.0054
125 | GCGCTTAC | 0.216 ± 0.054

Row | Sequence | PBM E-score of 8-mer
126 | AGGTGATC | 0.116 ± 0.085
127 | CCGGTGTA | 0.115 ± 0.037
128 | TAACCTGA | -0.0659 ± 0.025
129 | TCACCTAA | 0.301 ± 0.018
130 | ACTGGGCT | -0.25 ± 0.058
131 | GGGGGTGA | 0.289 ± 0.03
132 | GGTCGCGA | 0.335 ± 0.017
133 | GTTCAACA | -0.118 ± 0.054
134 | CCGTGAAA | 0.245 ± 0.022
135 | AACCTAAG | -0.133 ± 0.0067
136 | AGCACCTG | 0.398 ± 0.0042
137 | ACTTTCGC | 0.328 ± 0.038
138 | CCCGACAA | 0.154 ± 0.02
139 | CGTTGTTC | -0.116 ± 0.067
140 | ACTGCTGC | -0.0667 ± 0.011
141 | CACAGTTA | 0.147 ± 0.022
142 | CCGCGCGA | 0.203 ± 0.03
143 | ACGGTGCG | 0.298 ± 0.024
144 | ACACCTAG | 0.444 ± 0.0087
145 | AGTTGTCA | 0.393 ± 0.016
146 | GAATCTGC | -0.0922 ± 0.056
147 | ATGTTGGA | -0.0349 ± 0.065
148 | TTGCCAAA | 0.0607 ± 0.12
149 | GCTTTACA | 0.0266 ± 0.031
150 | AACTGACT | -0.141 ± 0.043

Row | Sequence | PBM E-score of 8-mer
151 | AACACCGA | 0.228 ± 0.03
152 | TCGCACCA | 0.434 ± 0.023
153 | GCGTGACC | 0.369 ± 0.004
154 | ACACATTG | 0.368 ± 0.01
155 | CTGTGAAC | 0.4126 ± 0.00049
156 | AGGTGAGA | 0.4826 ± 0.0046
157 | ACACCATC | 0.3674 ± 0.0022
158 | GTCGCGTA | 0.0514 ± 0.011
159 | TACTTCGA | -0.0694 ± 0.013
160 | ACCTGTCT | 0.104 ± 0.0037
161 | AATGTGAT | 0.253 ± 0.0037
162 | GTCACCGA | 0.0907 ± 0.0094
163 | AGTAAATA | -0.121 ± 0.066
164 | CATGCGCC | -0.226 ± 0.0069
165 | AAGTGTAT | 0.0229 ± 0.032
166 | CATTTTCA | 0.0656 ± 0.088
167 | AGTGTGAG | 0.4646 ± 0.0021
168 | ACGACACC | 0.419 ± 0.02
169 | AGTGAGAT | 0.287 ± 0.033
170 | CTAGATAA | -0.00975 ± 0.025
171 | GTCCACAA | 0.153 ± 0.039
172 | AGACTTTC | 0.00343 ± 0.055
173 | AGTGTCAA | 0.453 ± 0.0054
174 | GGGTGAAA | -0.0551 ± 0.015
175 | GCCAATCC | -0.0232 ± 0.048
